From PubChem BioAssay
KCNQ2 pot – KCNQ2 (rat) channel potentiation; 0.54% of 310,000 active; AID 2239; B-score at 10 µM; O88943; CHO-K1 KCNQ2, FluxOR thallium flux fluorescence; hits give high values;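 active means fluorescence ratio B-score at least 3 SD of library B-scores, with initial fluorescence B-score within 3 of them, cut at about 5.3 in these data; same plate scores as AID 2156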;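 further: B-score of peak minus minimum over baseline fluorescence ratio after K+ and Tl+ stimulus; positive B-score means potentiation of KCNQ2 with more thallium influx and brighter signal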
Target sequence (O88943 whole entry, looked up): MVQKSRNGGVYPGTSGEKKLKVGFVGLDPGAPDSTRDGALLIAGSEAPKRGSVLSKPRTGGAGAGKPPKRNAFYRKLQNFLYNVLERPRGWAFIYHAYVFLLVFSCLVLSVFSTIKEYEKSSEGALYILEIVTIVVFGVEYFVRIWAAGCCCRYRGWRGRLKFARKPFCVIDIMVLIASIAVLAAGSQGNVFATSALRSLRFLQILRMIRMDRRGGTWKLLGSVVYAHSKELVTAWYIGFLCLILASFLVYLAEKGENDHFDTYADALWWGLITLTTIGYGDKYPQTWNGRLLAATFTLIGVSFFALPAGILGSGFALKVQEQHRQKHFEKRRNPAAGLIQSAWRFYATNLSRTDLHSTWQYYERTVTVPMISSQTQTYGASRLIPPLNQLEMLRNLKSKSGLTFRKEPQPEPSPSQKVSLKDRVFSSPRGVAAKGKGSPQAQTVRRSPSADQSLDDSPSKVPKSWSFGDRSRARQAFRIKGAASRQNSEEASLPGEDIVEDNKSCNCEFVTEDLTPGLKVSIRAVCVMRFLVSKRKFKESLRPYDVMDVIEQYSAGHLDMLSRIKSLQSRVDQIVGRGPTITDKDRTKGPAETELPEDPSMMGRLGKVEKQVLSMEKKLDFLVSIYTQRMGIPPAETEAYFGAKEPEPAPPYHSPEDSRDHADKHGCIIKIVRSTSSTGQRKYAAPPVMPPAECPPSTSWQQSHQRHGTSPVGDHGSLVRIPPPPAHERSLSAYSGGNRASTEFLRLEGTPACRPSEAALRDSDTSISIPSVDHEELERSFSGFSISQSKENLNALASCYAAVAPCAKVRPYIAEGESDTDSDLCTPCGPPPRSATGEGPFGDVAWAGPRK
KCNQ2 inh – inhibitors of rat KCNQ2 potassium channel | O88943 | CHO-K1 KCNQ2, FluxOR thallium flux, 20 min; hits give low values | B-score at 10 µM | 1.1% of 310,000 active | AID 2156;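 active means fluorescence ratio B-score at most minus 3 library SDs, with starting brightness B-score within 2 library SDs, cut at about -5.5 in these data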
Starred values were filed as active, the others as inactive. The list is not random: actives were taken first. Their share in the collection is about 1.6%.

Results for Cc1ccc(S(=O)(=O)N2CCN(C(=O)C3CCN(C(=O)c4ccc(F)cc4)CC3)CC2)c(C)c1 ?
KCNQ2 inh: inactive

How did CCOC(=O)C1CCN(S(=O)(=O)c2ccc3c(c2)CC(=O)N3C)CC1 do in these assays?
KCNQ2 inh: inactive

Results for COc1cc(C(=O)N(C)CCOc2ccccc2)ccc1OCC(=O)Nc1cccc(C(F)(F)F)c1 ?
KCNQ2 pot: -6.7; KCNQ2 inh: -6.7*

How did O=C(Nc1cc(Cl)cc(Cl)c1)C(c1ccccc1)N1CCCCC1 (configuration not stated) do in these assays?
KCNQ2 pot: -6.4; KCNQ2 inh: -6.4*

How did COc1ccccc1C(=O)NC(=S)NNC(=O)c1sc2ccccc2c1Cl do in these assays?
KCNQ2 pot: 23*; KCNQ2 inh: inactive

Results for O=C(NC(=S)N1CCN(Cc2ccc3c(c2)OCO3)CC1)c1ccc(Cl)cc1 ?
KCNQ2 pot: 8.9*; KCNQ2 inh: inactive

How did CCN(Cc1ccncc1)C(=O)c1ccc(Br)o1 do in these assays?
KCNQ2 inh: inactive

How did C=CCNC(=O)CN1N=C(c2ccc(C)cc2)CCC1=O do in these assays?
KCNQ2 inh: inactive

What do the screens show for `C/C(N)=C(/C#N)C(=O)CSc1nc(-c2ccccc2)c(-c2ccccc2)o1`?
KCNQ2 inh: inactive

Results for Nc1nonc1-n1nnc(C(=O)N/N=C/c2ccccc2F)c1CN1CCc2ccccc21 ?
KCNQ2 inh: inactive

How did CCOC(=O)C1=C(c2ccccc2)NC(=O)NC1c1ccc(OC)c(OC)c1 (configuration not stated) do in these assays?
KCNQ2 inh: inactive

What do the screens show for `Cc1cc(C)cc(NC(=S)/C(=C(\[O-])c2ccc(Cl)s2)[n+]2cccc(C)c2)c1`?
KCNQ2 pot: -6; KCNQ2 inh: -6*

Results for O=C(c1ccc([N+](=O)[O-])s1)N1CCN(c2ccc(C(F)(F)F)cn2)CC1 ?
KCNQ2 inh: inactive

Results for CC(C)(C)C(=O)CSc1ncccn1 ?
KCNQ2 inh: inactive

How did COc1ccc(C(=O)NC(=S)Nc2ccccc2N2CCOCC2)cc1Br do in these assays?
KCNQ2 inh: inactive

Results for COc1ccc(C)cc1NC(=O)CCNC(=O)c1ccco1 ?
KCNQ2 pot: 0.11; KCNQ2 inh: inactive

Results for Cc1cc(C)n(-c2nc3ccccc3nc2NCCc2ccccc2)n1 ?
KCNQ2 pot: -7.5; KCNQ2 inh: -7.5*

How did COc1cc(NC(=O)CC(C)S(=O)(=O)c2ccc3c(c2)NC(=O)CO3)cc(OC)c1OC (configuration not stated) do in these assays?
KCNQ2 pot: 0.07; KCNQ2 inh: inactive

Results for O=C(Nc1ccccc1O)C(c1ccccc1)c1ccccc1 ?
KCNQ2 pot: -6.5; KCNQ2 inh: -6.5*

How did Clc1ccc(OCCN2CCN(c3ncnc4sccc34)CC2)cc1 do in these assays?
KCNQ2 pot: -6; KCNQ2 inh: -6*

What do the screens show for `O=C(NNC1=C(C(=O)C(F)(F)F)CCC1)c1ccc(Br)cc1`?
KCNQ2 pot: 4.8; KCNQ2 inh: inactive

How did COC(=O)c1cccc(Oc2cccc(C(F)(F)F)c2)n1 do in these assays?
KCNQ2 pot: 0.17; KCNQ2 inh: inactive

What do the screens show for `O=C(Cc1ccccc1)NCCSCc1ccc(Cl)cc1`?
KCNQ2 pot: 1.4; KCNQ2 inh: inactive

Results for Cn1c(=O)[nH]c(=O)c2c1nc(SCCO)n2CC(O)COc1ccccc1 (configuration not stated) ?
KCNQ2 pot: 0.46; KCNQ2 inh: inactive

How did O=C(Nc1ccccc1Cl)c1cc(S(=O)(=O)N2CCCCC2)ccc1N1CCOCC1 do in these assays?
KCNQ2 inh: inactive

Results for CCOC(=O)C1=C(N)OC2=C(C(=O)CC(C)(C)C2)C1C1CCCCC1 (configuration not stated) ?
KCNQ2 pot: -7.5; KCNQ2 inh: -7.5*

How did CC1(c2nnc(-c3ccc(Cl)cc3)o2)CC(c2cccnc2)=NO1 (configuration not stated) do in these assays?
KCNQ2 inh: inactive

What do the screens show for `Cc1cccc(-c2cc(C(=O)Nc3ccc4c(c3)OCCO4)c3ccccc3n2)c1`?
KCNQ2 inh: inactive

What do the screens show for `O=C(O)c1c2c(nc3ccc(S(=O)(=O)N4CCC(C(=O)NC5CCCCCC5)CC4)cc13)CCCC2`?
KCNQ2 inh: inactive

Results for CC(C)N=c1cc2n(-c3ccc(Cl)cc3)c3ccccc3nc-2cc1Nc1ccc(Cl)cc1 ?
KCNQ2 pot: -8; KCNQ2 inh: -8*

Results for O=C(Nc1ccccc1N1CCCC1)C1CCN(S(=O)(=O)c2cccc(C(F)(F)F)c2)CC1 ?
KCNQ2 inh: inactive

How did CN(C)S(=O)(=O)c1ccc(NC(=O)CCNC(=O)c2ccc([N+](=O)[O-])cc2)cc1 do in these assays?
KCNQ2 inh: inactive

What do the screens show for `OC(CNCc1ccc(F)cc1)(c1ccc(F)cc1)c1ccc(F)cc1`?
KCNQ2 inh: inactive

What do the screens show for `CCOc1cc(C)c(S(=O)(=O)NCCCn2ccnc2)cc1C`?
KCNQ2 pot: 1.4; KCNQ2 inh: inactive

How did CC(=O)[C@@]1(O)CC[C@H]2[C@@H]3CCC4=CC(=O)CC[C@]4(C)[C@H]3CC[C@@]21C do in these assays?
KCNQ2 pot: 0.03; KCNQ2 inh: inactive

What do the screens show for `Cn1c(=O)c(/C=C/c2ccc(F)cc2)nc2ccccc21`?
KCNQ2 pot: -5.9; KCNQ2 inh: -5.9*

Results for Cn1nc(-c2ccc(N3CCCCC3)c(NC(=O)c3ccco3)c2)c2ccccc2c1=O ?
KCNQ2 pot: -5.6; KCNQ2 inh: -5.6*

What do the screens show for `O=C(CCc1ccccc1)NCC1(c2ccccc2)CCCC1`?
KCNQ2 inh: inactive

What do the screens show for `COc1ccc(-c2cc(=O)oc3c(O)c(O)ccc23)cc1`?
KCNQ2 pot: 1.4; KCNQ2 inh: inactive

What do the screens show for `Cn1cnc2c(oc3ccccc32)c1=O`?
KCNQ2 inh: inactive

How did Cc1ccc(S(=O)(=O)N(C)C)cc1NC(=O)COC(=O)c1ccc2c(=O)n3c(nc2c1)CCC3 do in these assays?
KCNQ2 pot: 0.2; KCNQ2 inh: inactive

Results for COc1ccc(N(CC(=O)Nc2ccccc2OC)S(=O)(=O)c2ccc(NC(C)=O)cc2)cc1 ?
KCNQ2 pot: 0.03; KCNQ2 inh: inactive

Results for CN1/C(=C\C(=O)COC(=O)c2ccc(O)cc2)C(C)(C)c2ccccc21 ?
KCNQ2 pot: -6.2; KCNQ2 inh: -6.2*

What do the screens show for `CSc1nc(Cl)c(Cc2ccc(OC(C)C)cc2)c(N(C)C)n1`?
KCNQ2 pot: -6; KCNQ2 inh: -6*

What do the screens show for `Cc1ccc(CNC(=O)COC(=O)c2ccc(Cl)c(N)c2)cc1`?
KCNQ2 inh: inactive

Results for CCCn1nc(C(=O)OCC(=O)Nc2cccc(OC)c2)c2ccccc2c1=O ?
KCNQ2 pot: 0.78; KCNQ2 inh: inactive

What do the screens show for `CCOC(=O)c1c2ccccc2[n+]([O-])n1CCO`?
KCNQ2 pot: 0.95; KCNQ2 inh: inactive

What do the screens show for `O=C(CCc1nc2ccccc2[nH]1)Nc1ccccc1F`?
KCNQ2 pot: 6.6*; KCNQ2 inh: inactive

Results for O=C(Nc1cccc(C(F)(F)F)c1)Oc1ccc(Cl)c2cccnc12 ?
KCNQ2 pot: 5.7*; KCNQ2 inh: inactive

How did O=C(NCC1CCCC(CNC(=O)N2CCc3ccccc32)C1)N1CCc2ccccc21 (configuration not stated) do in these assays?
KCNQ2 pot: -5.8; KCNQ2 inh: -5.8*

How did c1ccc(C(c2nnnn2C2CCCC2)N2CCN(c3nc4ccccc4s3)CC2)cc1 (configuration not stated) do in these assays?
KCNQ2 inh: inactive

How did Cc1ccc(Cl)cc1NC1=NC(=S)N(C(C)C)C12CCCCC2 do in these assays?
KCNQ2 pot: 0.86; KCNQ2 inh: inactive

What do the screens show for `O=C(CN(C1CCCCC1)C1CCCCC1)N1CCc2ccccc2C1`?
KCNQ2 pot: -8; KCNQ2 inh: -8*
